Most compounds without a hit are left out; they make up all but 13% or so of the library.
A350 fluor: compound fluoresces in the Alexa 350 spectral region; hit rate 11% among 59,000; Compound autofluorescence, 340/450 nm, Alexa 350 dye-equivalents; hits give high values; max dye-equivalent concentration, M; in the data active = max dye-equivalent concentration above about 10 nM; inconclusive = mostly about 1.1 nM to 9.6 nM
4MU fluor: 4-MU region autofluorescence; compound autofluorescence, 340/450 nm, 4-MU equivalents; hits give high values; hit rate 11% among 59,000; max dye-equivalent concentration, M; AID 589; in the data active = max dye-equivalent concentration above about 10 nM; inconclusive = mostly about 1.1 nM to 9.6 nM
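Compounds in 100 mM Tris, pH 8.0, sat 15 min at room temperature before fluorescence was read at 340 nm excitation/450 nm emission; a per-plate six-point 4-MU standard curve converted signals to dye-equivalent concentration at each compound concentration.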
PK Bst: modulators of Bacillus stearothermophilus pyruvate kinase; hit rate 1.2% among 51,000; AID 361; purified pyruvate kinase, luminescence ATP production; ribose 5-phosphate activator present at AC10; Potency, µM; in the data active = potency below about 11 µM; inconclusive = mostly about 12 µM to 25 µM;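 the screen sought inhibitors and activators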;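 also: potency is read from the fitted curve at half-maximal effect; scaled between full activation by ribose 5 phosphate and full inhibition by luteolin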
HADH2 inhib: inhibitors of human HADH2 dehydrogenase | Q99714 | recombinant HADH2, NADH fluorescence, beta-hydroxybutyryl-CoA | Potency, µM (series often up to 57.1 µM), for the others: top-dose activity change, negative = inhibition, hits mostly inhibitors | hit rate 3.4% among 73,000; also: potency is read from the fitted curve at half-maximal effect; % is scaled to controls: 0 for no effect and ±100 for the full control effect; nearly all actives have a fitted effect of over 60% in size
Target sequence (Q99714 whole entry, looked up, one chain of several): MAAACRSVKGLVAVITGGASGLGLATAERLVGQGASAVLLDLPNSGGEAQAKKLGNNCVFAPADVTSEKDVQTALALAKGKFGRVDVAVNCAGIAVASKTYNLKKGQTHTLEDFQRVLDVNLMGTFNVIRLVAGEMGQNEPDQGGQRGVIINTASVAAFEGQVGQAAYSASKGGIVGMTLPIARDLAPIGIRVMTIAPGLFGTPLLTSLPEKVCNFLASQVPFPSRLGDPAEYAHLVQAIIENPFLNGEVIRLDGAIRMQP
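NADH fluorescence (ex 360/em 450 nm) read every 30 s for 4 min; activity taken as last-minus-first time point difference. Enzyme 20 nM, NAD+ 1 mM, beta-hydroxybutyryl-CoA 90 uM, pH 9.0 Tris buffer.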
HSD17B inh: inhibitors of human HSD17B10 dehydrogenase | Q99714 | AID 893 | hit rate 7.6% among 75,000 | recombinant HSD17B10, NADH fluorescence kinetic | Potency, µM (doses to about 57.1 µM), for the others: at the top dose activity change, negative = inhibition, hits mostly inhibitors;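 also: the protocol describes HADH2 (HSD17B10) and not the HSD17B4 of the title; potency is read from the fitted curve at half-maximal effect; % is scaled to controls: 0 for no effect and ±100 for the full control effect; nearly all actives have a fitted effect of over 70% in size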
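20 nM HADH2, pH 9.0 Tris/Tween; cpd preinc 15 min RT; start w/ 1 mM NAD+ + 90 uM b-hydroxybutyryl-CoA; kinetic fluor ex360/em450 q30s x 4 min; delta last-first.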
AID923: qHTS Assay for Allosteric/Competitive Inhibitors of Caspase-1: Spectroscopic Profiling in AFC Spectral Region; compound fluorescence, AFC spectral region (405/520 nm); Potency, µM (doses to about 57.5 µM), for inactives: at the highest dose fluorescence increase, hits mostly activators; hit rate 1.1% among 75,000; AID 923, 2007; also: potency is read from the fitted curve at half-maximal effect; 0% is about no effect
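Baseline compound fluorescence (AFC region, 405 nm ex/520 nm em) taken from the intercept of kinetic reads with 50 nM caspase-1 and 5 uM Ac-WEHD-AFC; normalized to an on-plate AFC standard curve; compounds titrated up to 57 uM.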
Starred values were filed as active, the others as inactive; [ ] = dose if it differs, or a comment. Unless noted, calls follow the shape of the dose curve; as a rule, active = well fitted curve in the direction sought with a large enough effect; inconclusive = small, poorly fitted or top-dose-only effect, or another doubt; inactive = no such curve, though single readings can be large; an effect the other way counts as inactive or inconclusive.

Results for O=C1CCCc2c1cc(C(=O)Nc1ccc(Br)cn1)c(=O)n2-c1ccccc1 ?
A350 fluor: 3.1e-08M*; 4MU fluor: 2.1e-08M*; PK Bst: >57; HADH2 inhib: 30%; HSD17B inh: -9%; AID923: 4%

What do the screens show for `O=C1c2ccccc2NC(c2ccco2)N1O` (centres undefined)?
HADH2 inhib: -15%; HSD17B inh: -5%; AID923: 0%

Results for CCOc1nc(Nc2ccc(-c3nc4ccccc4o3)cc2)nc(N2CCOCC2)n1 ?
A350 fluor: 2.6e-07M*; 4MU fluor: 2.1e-07M*; PK Bst: >57; HADH2 inhib: 32µM*; HSD17B inh: 10µM*; AID923: -1%

What do the screens show for `O=C1C=CC(=O)c2c1ccc1c2ccc2ccccc21`?
A350 fluor: 1.9e-08M*; 4MU fluor: 2e-08M*; HADH2 inhib: -22%[25.6 µM]; HSD17B inh: -21%[25.6 µM]; AID923: -1%[25.7 µM]

Results for C[C@@H](C(=O)O)/C(=C/c1ccc2c(c1)OCO2)C(=O)O ?
A350 fluor: inactive; 4MU fluor: inactive; HADH2 inhib: 9%[11.4 µM]; HSD17B inh: 4%[11.4 µM]; AID923: 3%[11.5 µM]

How did C=CCN1CCc2c(cc(O)c(O)c2Cl)[C@H](c2ccccc2)C1 do in these assays?
A350 fluor: inactive; 4MU fluor: inactive; HADH2 inhib: 1.3µM*; HSD17B inh: 25µM*; AID923: 1%

Results for O=C(NCCN1CCOCC1)c1ccc(-c2ccccc2)cc1 ?
A350 fluor: inactive; 4MU fluor: inactive; PK Bst: >57; HADH2 inhib: 5%; HSD17B inh: -2%; AID923: 1%

Results for COC(=O)n1c(=S)oc2cc(Cl)ccc21 ?
A350 fluor: inactive; 4MU fluor: inactive; PK Bst: >57; HADH2 inhib: 7.9µM*; HSD17B inh: -21%; AID923: 0%

Results for O=C(c1cccc(F)c1)N1CCC2(CC1)CCN(c1ccccn1)CC2 ?
A350 fluor: inactive; 4MU fluor: inactive; HADH2 inhib: 2%; HSD17B inh: inconclusive; AID923: 1%

What do the screens show for `O=C(Cn1nc(Cl)nc1Cl)c1ccc2c(c1)OCCO2`?
A350 fluor: inactive; 4MU fluor: inactive; PK Bst: >57; HADH2 inhib: -1%; HSD17B inh: 1%; AID923: 2%

How did COc1ccc(NC(=O)c2cc(-c3ccccc3OC)on2)cc1 do in these assays?
A350 fluor: inactive; 4MU fluor: inactive; HADH2 inhib: 30%; HSD17B inh: 47%; AID923: -1%

How did CCOC(=O)Nc1c(C(=O)OC)[nH]c2cccc(OC)c12 do in these assays?
A350 fluor: inconclusive; 4MU fluor: 1.5e-08M*; PK Bst: >57; HADH2 inhib: -24%; HSD17B inh: 32µM*; AID923: 0%

How did Cc1occc1-c1nnc(SCC(=O)N2CCCc3ccccc32)n1Cc1ccco1 do in these assays?
A350 fluor: inactive; 4MU fluor: inactive; PK Bst: >57; HADH2 inhib: -5%; HSD17B inh: -12%; AID923: -1%

How did O=C(Nc1c(-c2ccccc2)nc2ccccn12)c1ccco1 do in these assays?
A350 fluor: inactive; 4MU fluor: inactive; PK Bst: >57; HADH2 inhib: 1%; HSD17B inh: 7%; AID923: 0%

Results for OB(O)c1ccc(Cl)s1 ?
HADH2 inhib: -2%; HSD17B inh: 10%; AID923: 0%

Results for CN(C)Cc1ccccc1-c1cncnc1NCc1cccnc1 ?
A350 fluor: inactive; 4MU fluor: inactive; HADH2 inhib: inconclusive; HSD17B inh: inconclusive; AID923: 0%

What do the screens show for `COc1ccc(-c2nc(C#N)c(NCc3ccccc3Cl)o2)cc1OC`?
A350 fluor: inconclusive; 4MU fluor: inconclusive; PK Bst: >57; HADH2 inhib: 32µM*; HSD17B inh: 25µM*; AID923: -1%

What do the screens show for `O=C(c1ccco1)N1CCN(Cc2ccccc2C(F)(F)F)CC1`?
HADH2 inhib: 6%[11.4 µM]; HSD17B inh: 3%; AID923: 0%

How did COc1ccc(Nc2cc(C(=O)NCCCN3CCN(C)CC3)c3ccccc3n2)c(OC)c1 do in these assays?
A350 fluor: inactive; 4MU fluor: inactive; HADH2 inhib: -5%; HSD17B inh: -9%; AID923: -1%

What do the screens show for `Nc1nc2n(c1C(=O)c1ccccc1)CCC2`?
A350 fluor: inactive; 4MU fluor: inactive; PK Bst: >57; HADH2 inhib: inconclusive; HSD17B inh: 0%; AID923: -2%

How did COc1ccc(OC)c(-c2cc(C(=O)Nc3c(C)nn(Cc4ccccc4)c3C)no2)c1 do in these assays?
A350 fluor: inconclusive; 4MU fluor: inconclusive; PK Bst: >57; HADH2 inhib: inconclusive; HSD17B inh: inconclusive; AID923: -1%

Results for CC(C)Cc1nc2oc3c(N4CCN(CCO)CC4)ncnc3c2c2c1CCCC2 ?
A350 fluor: inactive; 4MU fluor: inactive; PK Bst: >57; HADH2 inhib: inconclusive; HSD17B inh: 1%; AID923: 3%

Results for COC(=O)[C@@]1(Cc2ccc(OC)cc2)[C@H]2c3cc(C(=O)N(C)C)n(Cc4cc(C)n(C)n4)c3C[C@H]2CN1C(=O)c1ccccc1 ?
HADH2 inhib: 1%; HSD17B inh: 3%; AID923: 0%

Results for Cc1ccc2nc(-c3cccnc3)oc2c1 ?
A350 fluor: inconclusive; 4MU fluor: inconclusive; PK Bst: inactive; HADH2 inhib: 10µM*; HSD17B inh: 25µM*; AID923: -1%

What do the screens show for `O=C(c1ccc(=O)oc1)N1CCCc2ccccc21`?
A350 fluor: 2.9e-08M*; 4MU fluor: 8.6e-08M*; PK Bst: >57; HADH2 inhib: 20µM*; HSD17B inh: 25µM*; AID923: 17%

What do the screens show for `O=C(Nc1ccc(-c2nc3ncccc3o2)cc1)c1ccco1`?
A350 fluor: 3.7e-07M*; 4MU fluor: 4.8e-07M*; PK Bst: inconclusive; HADH2 inhib: 32µM*; HSD17B inh: 20µM*; AID923: 0%

Results for Cc1cc(N2CCOCC2)nc2ccc(NC(=O)C3CCC(C)CC3)cc12 (centres undefined) ?
A350 fluor: 2.2e-07M*; 4MU fluor: 2.4e-07M*; PK Bst: >57; HADH2 inhib: inconclusive; HSD17B inh: 7.9µM*; AID923: 1%

Results for COc1ccc(OC)c(-c2cc(C(=O)Nc3cc(C)on3)no2)c1 ?
A350 fluor: 2.5e-07M*; 4MU fluor: 2.9e-07M*; PK Bst: >57; HADH2 inhib: 25µM*; HSD17B inh: 25µM*; AID923: -1%

Results for NC1(C(=O)O)C[C@H](C(=O)O)[C@H](C(=O)O)C1 (some centres undefined) ?
HADH2 inhib: 7%; HSD17B inh: 12%; AID923: 0%

Assay outcomes (PubChem BioAssay)
